# Compound activity: PubChem BioAssay, National Center for Advancing Translational Sciences (NCATS)
# Most compounds without a hit are left out; they make up all but 7.4% or so of the library.
# NPC1 prom act = activates the NPC1 promoter; Huh7 NPC1 promoter luciferase reporter, 24 h; 320,000 compounds, 2.4% hits; Potency, µM (series often up to 9.22 µM), for the others: at the highest dose activation, actives largely listed as activators; AID 485313; further: % of control where 0% means no effect; nearly all actives have a fitted effect of over 60% in size
#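 Cells: Huh7 expressing luciferase under the NPC1 promoter, 1500/well. Seeded 2 h, compound added, incubated 24 h at 37 °C. Luciferase reagent, 10 min ambient, then luminescence.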
# Rab9 prom act = activators of Rab9 promoter | Huh7 Rab9 promoter-luciferase reporter, luminescence, 24 h | 320,000 compounds, 2.8% hits | Potency, µM (highest dose often 9.22 µM), without a hit: at the top dose activation, negative = inhibition, hits mostly activators; further: % of control where 0% means no effect; nearly all actives have a fitted effect of over 60% in size
#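 Stable Rab9-luc Huh7, 1500 cells/well, 2 h settle; cmpd in DMSO, 24 h, 37 °C/5% CO2; luciferase reagent 10 min RT; luminescence.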
# FLuc counter = firefly luciferase modulation, counter-screen for miR-21 project; P08659; purified FLuc, Km substrates, luminescence inhibition; 360,000 compounds, 6.9% hits; Potency, µM (titrated, usually from 57.5 µM), without a hit: at the highest dose activity change, negative = inhibition, actives largely listed as inhibitors; AID 588342;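 further: plate controls were vehicle for no effect and reference inhibitor for full effect; nearly all actives have a fitted effect of over 55% in size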
# Target sequence (P08659 whole entry, looked up): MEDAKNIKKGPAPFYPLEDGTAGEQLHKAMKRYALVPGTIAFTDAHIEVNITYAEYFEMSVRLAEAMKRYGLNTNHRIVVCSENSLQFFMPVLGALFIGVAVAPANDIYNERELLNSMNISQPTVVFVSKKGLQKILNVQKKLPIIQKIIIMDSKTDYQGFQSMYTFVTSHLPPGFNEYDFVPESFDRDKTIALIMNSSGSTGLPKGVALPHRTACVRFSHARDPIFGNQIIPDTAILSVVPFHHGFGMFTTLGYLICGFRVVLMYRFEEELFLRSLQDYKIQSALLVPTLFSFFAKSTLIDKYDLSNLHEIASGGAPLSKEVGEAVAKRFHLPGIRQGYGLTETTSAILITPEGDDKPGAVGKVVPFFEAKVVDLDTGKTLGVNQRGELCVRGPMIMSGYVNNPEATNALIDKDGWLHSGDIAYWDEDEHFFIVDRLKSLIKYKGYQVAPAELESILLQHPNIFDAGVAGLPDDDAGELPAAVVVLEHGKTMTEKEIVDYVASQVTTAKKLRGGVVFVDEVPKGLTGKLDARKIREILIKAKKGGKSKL
#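 Purified P. pyralis luciferase, 10 nM final, with Km-level 10 uM D-luciferin and 10 uM ATP in 50 mM Tris acetate pH 7.5, 10 mM Mg acetate, 0.01% Tween-20, 0.05% BSA; 6-point qHTS titration about 60 µM downward; luminescence read.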
# SMN2 splice up = SMN2 splice variant enhancement; HEK293 SMN2-luciferase splicing reporter, luminescence, 30-36 h; Potency, µM (titrated, usually from 46.1 µM), for inactives: at the top dose activity change, positive = activation, usual class: activators; 210,000 compounds, 2.8% hits; AID 1458; further: % of control where 0% means no effect; nearly all actives have a fitted effect of over 55% in size
#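 qHTS luciferase splicing reporter: luminescence rises when SMN2 exon 7 is included in transfected HEK293 cells. Compound exposure lasted 30-36 h at 37C, with 4.5 mM final sodium butyrate as control, followed by a ONE-Glo read.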
# Luc counter = Kinase-Glo luciferase inhibition (counter-screen); Q27757; Kinase-Glo luciferase, ATP luminescence, 8 min; Potency, µM (titrated, usually from 38.3 µM), inactives show at the top dose activity change, negative = inhibition, actives largely listed as inhibitors; 200,000 compounds, 0.28% hits; AID 1379; further: on the % scale 0 is the no-effect control and ±100 the full control effect; nearly all actives have a fitted effect of over 60% in size
#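 Kinase-Glo luciferase light output from ATP and luciferin was measured with 10 uM ATP, within the enzyme's linear range. Buffer: 50 mM imidazole pH 7.2, 50 mM KCl, 7 mM MgCl2, 0.01% Tween 20, 0.05% BSA; luminescence read after 8 min at ambient temperature.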
# ELG1 genotoxic = genotoxicity induction in ELG1-luciferase HEK293T cells | HEK293T ELG1-luciferase reporter, luminescence, 16 h | Potency, µM (highest dose often 46 µM), inactives show top-dose activity change, positive = activation, usual class: activators | 330,000 compounds, 1.3% hits | AID 504466; further: % of control where 0% means no effect; nearly all actives have a fitted effect of over 60% in size
#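 After overnight (16 hr) compound treatment at 37 °C, ELG1-luciferase HEK293T cells were lysed with ONE-Glo; luminescence quantified 30 min later at room temperature.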
# * hit, by the source's call; ? = inconclusive; · = no result shown; ! = not active in a repeat; [ ] = another dose, or the depositor's remark. The call rests on the fitted dose curve; in most records, active means well fitted curve in the direction sought with a large enough effect; inconclusive means small, poorly fitted or top-dose-only effect, or another doubt; inactive means no such curve, though single readings can be large; an effect the other way counts as inactive or inconclusive. Potency means the concentration at half of the fitted maximal effect.
SMILES,NPC1 prom act,Rab9 prom act,FLuc counter,SMN2 splice up,Luc counter,ELG1 genotoxic
CC(C)c1nnc(N2C(=O)c3oc4ccccc4c(=O)c3C2c2cccc(O)c2)s1 (stereo not given),·,·,0.7%,2.6%,·,·
CCn1nc(C(=O)Nc2ccc(S(=O)(=O)Nc3nccs3)cc2)c2ccccc2c1=O,-0.1%,0.7%,3.8%,14.1µM*,1.4%,5.5%
COc1cc(OC)cc(C(=O)OCC(=O)NCCCc2ccccc2)c1,-1.8%,1.8%[1.84 µM],-0.2%,·,·,-0.9%
Nc1ncnc2nc(SCc3ccc(Cl)cc3Cl)[nH]c12,-1.2%,0.7%,21.3µM*,-31.2%,0.5%,3.2%
[O-]/[N+](=C\C=C\c1ccccc1)c1ccccc1,2.51µM*,1.78µM*,4.78µM*,·,·,?
Cc1ccc(CNC(=O)[C@H]2C[C@@H]2[C@H](NP(=O)(c2ccccc2)c2ccccc2)c2ccccc2)c(F)c1F,·,·,·,-22.2%,-4.5%,·
CCCc1cc(C(=O)NCCc2ccccc2)no1,2.24µM*,2.24µM*,21.3µM*,12.6µM*,-7.7%,10.3µM*
Cc1c(CCC(=O)NCC(=O)NCC(=O)O)c(=O)oc2cc3oc4c(c3cc12)CCCC4,-4.0%,1.4%,21.3µM*,·,·,0.2%
CC(C)CN(c1ccccc1)S(=O)(=O)c1nnc(NC(=O)c2ccco2)s1,1.6%,-0.1%,0.849µM*!,·,·,-3.1%
CC(=O)Nc1sc2c(c1C(N)=O)CCCC2,-2.2%,8.9%,2.7%,4.8%,-2.6%,-0.7%
Cc1ccn2c(NC(=O)c3ccccc3)c(-c3cccs3)nc2c1,-1.2%,3.3%,-16.3%,0.5%,-0.6%,-0.2%
COc1ccc(-c2csc(NC(=O)c3ccoc3C)n2)cc1,?,?,12µM*,13.8%,0.8%,?
Cc1nc(NC(=O)c2cc3ccccc3o2)sc1C,-4.5%,?,1.07µM*,·,·,0.651µM*
COc1cccc(NC(=O)c2ccc3c(c2)OCCO3)c1,1.78µM*,0.708µM*,0.675µM*,·,·,2.06µM*
CCC(Cc1ccccc1)NC(=O)c1ccc2nc(N3CCOCC3)sc2c1 (stereo not given),-3.4%,5.1%,3.2%,·,·,0.2%
O=C(Nc1cccnc1)c1cc(F)c(F)cc1Cl,-4.4%,-8.9%,-0.7%,-0.1%,-0.2%,-3.4%
Cc1ccc2nc(NC(=O)CSCC(=O)OCC(=O)c3ccccc3)sc2c1,-20.6%,-32.0%,16.9µM*,-25.6%,-3.2%,3.8%
N/C(=N\OC(=O)Cc1ccc(Cl)cc1)c1ccncc1,-2.4%,-3.6%,-4.5%,-4.4%,-0.6%,-1.3%
COc1ccc2c(c1)Sc1ccccc1N2,3.5%,1.1%,?,-66.8%,0.5%,1.9%
Cc1ccccc1SCC(=O)OCC(=O)NCCNC(=O)COC(=O)CSc1ccccc1C,-2.6%,-4.0%,7.6%,·,·,1.0%
Cn1c(=O)n(CCOc2ccc(Cl)cc2Cl)c2ccccc21,-0.3%,2.7%,-15.8%,-14.9%,2.1%,14.6%
Cc1c(C(=O)Nc2ccc(S(=O)(=O)Nc3ncccn3)cc2)oc2ccc(F)cc12,-2.1%,-1.2%,?,·,·,12.9%
CC(NCC(=O)Nc1cc(S(=O)(=O)N2CCOCC2)ccc1N1CCOCC1)c1ccco1 (stereo not given),-1.0%,3.7%,1.2%,·,·,1.1%
CCCCOc1cccc(-c2cc(C(=O)NNC(=S)NCC)c3ccccc3n2)c1,7.2%,15.6%,1.51µM*,20.6%,0.4%,?
C/C(=N\NC(=O)CNC(=O)c1ccc2c(c1)OCCO2)c1ccco1,2.6%,1.5%,-14.2%,·,·,1.0%
SMILES,NPC1 prom act,Rab9 prom act,FLuc counter,SMN2 splice up,Luc counter,ELG1 genotoxic
O=C(Oc1ccc2c(c1)OCC2=O)c1ccc(Cl)cc1,-5.5%,-0.3%,?,·,·,-0.3%
Cc1cc(=O)[nH]c(SCCOc2ccc(OC(C)C)cc2)n1,?,?,15.1µM*,?,-19.6%,5.17µM*
Cc1ccccc1OCc1nc(-c2ccc(NC(=O)c3ccco3)cc2)no1,?,?,10.7µM*,7.08µM*,-18.7%,?
CCN1CCN(C(=O)c2ccc(CSc3ccc(C)cc3)cc2)CC1,0.8%,-5.6%,-11.1%,-43.3%,-3.6%,-8.0%
CC1CCc2sc(C(=O)N/N=C/c3ccc([N+](=O)[O-])cc3)cc2C1 (stereo not given),-3.7%,-2.6%,4.7%,6.0%,1.6%,0.5%
COc1cc2oc(-c3ccc(O)cc3)cc(=O)c2c(O)c1OC,23.6%,-0.2%,19µM*,·,·,?
CCOC(=O)c1c(C)[nH]c(C(=O)Nc2ccc(NC(C)=O)cc2)c1C,-0.1%,-0.2%,-18.9%,3.5%,1.3%,0.5%
C[C@@H](Oc1ccc(Oc2cnc3ccc(Cl)cc3n2)cc1)C(=O)O,·,·,·,-39.4%,2.4%,·
O=C(N/N=C/c1ccncc1)c1ccc2c(c1)OCO2,7.9%,15.2%,26.9µM*,?,-3.1%,-6.1%
Cc1ccc(NC(=O)C2C3C=CC(O3)C2C(=O)O)c(C)c1 (stereo not given),-0.2%,0.0%,-12.2%,·,·,2.9%
COc1cc(NS(C)(=O)=O)ccc1Nc1c2ccccc2nc2ccccc12,-23.8%[46.1 µM],-38.3%[46.1 µM],12µM*,-77.4%,-4.8%,?
Nc1c(-c2ccccc2)c(CSc2nc3ccccc3[nH]2)nn1-c1ccc(C(=O)O)cc1,-4.7%,-3.3%,?,·,·,2.8%
CCOC(=O)Cc1csc(/N=C/c2c(O)n(-c3ccccc3C(F)(F)F)c(=O)c3ccccc23)n1,-2.3%,-2.5%,10.7µM*,-10.3%,5.5%,-5.8%
Cc1cccc(C2c3[nH]c4ccccc4c3CCN2Cc2cccn2-c2ncccn2)c1 (stereo not given),1.4%,?,-19.5%,20µM*,0.0%,-6.4%
CN(C)c1ccc(/C=C/c2cccc[n+]2[O-])cc1,?,2.51µM*,19µM*,·,·,?
O=C(NCCc1cscn1)C1CCC(=O)N(Cc2ccc(Cl)cc2)C1 (stereo not given),?,?,3.01µM*,·,·,?
Cc1ccc(NC(=S)Nc2ccc3cn[nH]c3c2)cc1,0.0%,-2.9%,?,16.8%,-0.8%,-2.0%
